Records with an inconclusive call do not appear. Active and inactive are the calls of the source. Calls come from the whole dose curve; as a rule, active = well fitted inhibition curve with a large enough effect in the repeat runs; inconclusive = weak or mixed curves; inactive = no such curve, though single readings can be large or run the other way.
Test: qHTS assay to identify small molecule antagonists of the thyroid receptor (TR) signaling pathway (AID 743065); note: nearly all actives have a fitted effect of over 55% in size
Conditions: GH3.TRE-Luc, T3-stimulated luciferase inhibition, 23.5 h; series mostly up to 70.3 µM; activity, negative = inhibition: at the top concentration
Text: U.S. Tox21 Program National Center for Advancing Translational Sciences [NCATS] NIH Chemical Genomics Center [NCGC] U.S. Environmental Protection Agency [EPA] National Institutes of Environmental Health Sciences [NIEHS] National Toxicology Program [NTP] U.S. Food and Drug Administration [FDA] Tox21 Assay Overview: Thyroid receptor (TR), a nuclear hormone receptor, plays an important role in development, proliferation, differentiation, metabolism, brain function, and cardiovascular system. […] To profile the Tox21 10K compound library in TR signaling, a cell-based GH3-TRE-Luc assay (GH3.TRE-Luc cell line, developed by the laboratory of Dr. Albertinka J. Murk, Wageningen University) was used to measure the inhibition of TR. GH3 (rat pituitary tumor) cells stably expressing a TR activity sensor consisting of two TR response elements and a luciferase reporter gene.
Tox21 Assay Protocol Summary: GH3.TRE-Luc cells were dispensed at 1500 cells/4 uL/well into 1536-well white solid bottom plates using a Multidrop Combi dispenser (Thermo Fisher Scientific Inc., Waltham, MA). After the assay plates were incubated at 37 C for 4 hours, 23 nL of library compound or DMSO controls was transferred to the assay plates by a pintool station (Kalypsys, San Diego, CA), followed by addition of 1 ul of T3 (1 nM, final concentration in the wells) to stimulate TR transactivation. The assay plates were incubated at 37 C for 23.5 h, and then 1 uL of CellTiter-Fluor reagent (Promega, Madision, WI) of measuring cytotoxicity was added to each well using a Bioraptr Flying Reagent Dispenser (FRD) workstation (Beckman Coulter, Indianapolis, IN, USA). The plates were incubated at 37 C and 5% CO2 for additional 30 min, and fluorescence intensity was measured by a ViewLux plate reader (PerkinElmer, Shelton, CT). For measuring luciferase reporter gene activity, 4 uL of ONE-Glo Luciferase Assay reagent (Promega) was added to each well using a Bioraptr FRD (Beckman Coulter), followed by 30 min incubation at room temperature. The luminescence intensity of plates was recorded by a ViewLux plate reader (PerkinElmer, Shelton, CT).
% is set by controls: 0 for no effect and ±100 for the full control effect; potency is the fitted concentration of half-maximal effect.

Question: With `Cc1cc(C)c(C(=O)O)c(C)c1` as the compound, how does the “activity, negative = inhibition” value read?
Answer: 0.543% (inactive)

Question: With `C[C@]12CCC(=O)C=C1CC[C@H]1[C@@H]3CC[C@](O)(C(=O)CO)[C@@]3(C)C[C@H](O)[C@@]12F` as the compound, how does the Potency read?
Answer: inactive

Question: For `O=C(O)CNC(=O)CNC(=O)CNC(=O)CSC(=O)c1ccccc1`, which “activity, negative = inhibition” value is on record?
Answer: 1.25% (inactive)

Question: For `COc1ccc2c(c1)c1c3n2CCN(C)C3=NCC1`, which “activity, negative = inhibition” value is on record?
Answer: -29.1% (inactive)

Question: With `C=CCCCC` as the compound, how does the “activity, negative = inhibition” value read?
Answer: -0.784% [at 95 µM] (inactive)

Question: Which “activity, negative = inhibition” value does the source give for `Cc1ccc(C(C)NC(=O)[C@@H](NC(=O)OC(C)C)C(C)C)cc1` (stereo not given in full) here?
Answer: -5.15% (inactive)

Question: Which “activity, negative = inhibition” value does the source give for `CC1=C(O)C(=O)C(C)O1` (stereo not given) here?
Answer: 5.57% [at 95 µM] (inactive)

Question: For `O=Cc1ccccc1Cl`, which “activity, negative = inhibition” value is on record?
Answer: -1.75% (inactive)

Question: With `O=C(Cl)c1ccccc1[N+](=O)[O-]` as the compound, how does the “activity, negative = inhibition” value read?
Answer: 14.7% [at 95 µM] (inactive)

Question: Which “activity, negative = inhibition” value does the source give for `CC(C)[C@H]1CC[C@H](C)C[C@@H]1O` here?
Answer: -0.129% [at 95 µM] (inactive)

Question: For `OC[C@H]1O[C@@H](O[C@@H]2[C@@H](CO)O[C@](O)(CO)[C@H]2O)[C@H](O)[C@@H](O)[C@H]1O`, which “activity, negative = inhibition” value is on record?
Answer: 9.49% (inactive)

Question: Which “activity, negative = inhibition” value does the source give for `N[C@@H](Cc1ccc(O)cc1)C(=O)O` here?
Answer: 4.2% (inactive)

Question: For `O/N=C/C=N/O`, which “activity, negative = inhibition” value is on record?
Answer: 4.82% (inactive)

Question: For `O=C1OCCO1`, which “activity, negative = inhibition” value is on record?
Answer: 31.7% [at 95 µM] (inactive)

Question: For `COc1cc2c(cc1OC)C(=O)C(CC1CCN(Cc3ccccc3)CC1)C2` (stereo not given), which Potency is on record?
Answer: 26.6 µM (active)

Question: Which “activity, negative = inhibition” value does the source give for `CCOc1cccc(N)c1` here?
Answer: 13.9% (inactive)

Question: With `COc1ccc(CCO)cc1` as the compound, how does the “activity, negative = inhibition” value read?
Answer: 0.722% (inactive)

Question: For `CC1CCc2c(N3CCC(O)CC3)c(F)cc3c(=O)c(C(=O)O)cn1c23` (stereo not given), which “activity, negative = inhibition” value is on record?
Answer: 1.36% (inactive)

Question: For `CC1OCCC1=O` (stereo not given), which “activity, negative = inhibition” value is on record?
Answer: 5.63% (inactive)

Question: Which activity, negative = inhibition does the source give for `O=C1c2ccccc2C(=O)c2cc(Cl)ccc21` here?
Answer: 31.6% [at 8.44 µM] (inactive)

Question: For `CC(C)(C)NC[C@H](O)COc1cccc2c1CCCC2=O`, which “activity, negative = inhibition” value is on record?
Answer: 3.62% [at 32.5 µM] (inactive)

Question: Which “activity, negative = inhibition” value does the source give for `O=C(O)CSCC(=O)NC1CCSC1=O` (stereo not given) here?
Answer: 4.3% (inactive)

Question: For `CC/C(C)=N\O[Si](C)(O/N=C(\C)CC)O/N=C(\C)CC`, which “activity, negative = inhibition” value is on record?
Answer: 15.1% [at 95 µM] (inactive)

Question: For `O=C=NCC1CCCC(CN=C=O)C1` (stereo not given), which “activity, negative = inhibition” value is on record?
Answer: 4.45% (inactive)

Question: For `CC1=NN(c2ccc(S(=O)(=O)O)cc2)C(=O)C1`, which “activity, negative = inhibition” value is on record?
Answer: 10.2% (inactive)

Question: With `C=CCCCCCCCC` as the compound, how does the “activity, negative = inhibition” value read?
Answer: 7.11% [at 95 µM] (inactive)

Question: Which “activity, negative = inhibition” value does the source give for `O=C(O)c1cc2ccccc2nc1C(=O)O` here?
Answer: 0.141% (inactive)

Question: Which “activity, negative = inhibition” value does the source give for `CC(C)OC(=O)CCC(=O)OC(C)C` here?
Answer: 6.72% (inactive)

Question: With `Cn1c(=O)c2c(ncn2CCO)n(C)c1=O` as the compound, how does the “activity, negative = inhibition” value read?
Answer: 10.6% (inactive)

Question: Which “activity, negative = inhibition” value does the source give for `CCc1occc(=O)c1O` here?
Answer: 18.4% (inactive)

Question: For `CCCC(CC)c1ccccc1` (stereo not given), which “activity, negative = inhibition” value is on record?
Answer: 7.87% (inactive)

Question: With `CC(=O)OC(C)=O` as the compound, how does the “activity, negative = inhibition” value read?
Answer: 2.06% [at 95 µM] (inactive)

Question: For `COC(=O)c1ccccc1C(=O)O`, which “activity, negative = inhibition” value is on record?
Answer: -4.58% (inactive)

Question: With `OCC1(CO)COCOC1` as the compound, how does the “activity, negative = inhibition” value read?
Answer: 18.2% (inactive)

Question: With `CN(C)CCOC(=O)C(c1ccccc1)C1(O)CCCC1` (stereo not given) as the compound, how does the “activity, negative = inhibition” value read?
Answer: -2.29% (inactive)

Question: With `c1ccc(-c2nn[nH]n2)cc1` as the compound, how does the “activity, negative = inhibition” value read?
Answer: 11.8% (inactive)

Question: For `CCCCCc1cccc(=O)o1`, which “activity, negative = inhibition” value is on record?
Answer: 0.306% (inactive)

Question: With `c1ccc2cnccc2c1` as the compound, how does the “activity, negative = inhibition” value read?
Answer: 0.716% (inactive)

Question: With `CC(C)CCOC(=O)c1ccccc1` as the compound, how does the “activity, negative = inhibition” value read?
Answer: 6.9% (inactive)

Question: For `C=CC(=O)CCCCC`, which “activity, negative = inhibition” value is on record?
Answer: 1.79% [at 95 µM] (inactive)

From PubChem BioAssay (Tox21)
